# Sampled rows, rich in hits. Any-hit rate of the full collection: about 18%.
# DT40 TDP1 no CPT: qHTS for Inhibitors of human tyrosyl-DNA phosphodiesterase 1 (TDP1): qHTS in cells in absence of CPT; DT40 Tdp1-/- hTDP1 cells, no CPT, ATP luminescence, 48 h; Potency, µM (highest dose often 46.2 µM), inactives show top-dose activity change, negative = growth inhibition, hits mostly inhibitors; actives 15% (n = 420,000); note: potency is the fitted concentration of half-maximal effect; nearly all actives have a fitted effect of over 55% in size
#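 Chicken DT40 Tdp1-/- cells complemented with human TDP1, screened without camptothecin (DMSO vehicle only), 400 cells/well. Compounds pin-transferred, cells incubated at 37 °C for at least 48 hr. Growth read as ATP-dependent luminescence (CellTiter-Glo, 30 min at RT).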
# TDP1 inh: inhibitors of human tyrosyl-DNA phosphodiesterase TDP1. Q9NUW8. recombinant TDP1, AlphaScreen DNA substrate cleavage. Potency, µM (top dose mostly 130 µM), for the others: top-dose activity change, negative = inhibition, usual class: inhibitors. actives 0.28% (n = 350,000). AID 485290; note: potency is the fitted concentration of half-maximal effect; nearly all actives have a fitted effect of over 40% in size
#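 Recombinant E. coli-expressed Tdp1 (1 nM) preincubated with compound 15 min at RT, then 5'-biotin/3'-phosphotyrosine-FITC DNA substrate (15 nM) added for 5 min. AlphaScreen beads (10 ug/ml) added, 10 min RT; tyrosine-FITC cleavage read as signal loss.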
# Six1-Eya2 blk: inhibitors of human Six1/Eya2 interaction; Q15475+O00167; AID 651725; actives 0.56% (n = 360,000); AlphaScreen GST-Six1/His-Eya2 binding, biochemical; hits give low values; activity change, % (concentration not given with the values); in the data active = activity change below about -65%; inconclusive = mostly about -30% to -63%
# Target sequence (O00167 whole entry, looked up): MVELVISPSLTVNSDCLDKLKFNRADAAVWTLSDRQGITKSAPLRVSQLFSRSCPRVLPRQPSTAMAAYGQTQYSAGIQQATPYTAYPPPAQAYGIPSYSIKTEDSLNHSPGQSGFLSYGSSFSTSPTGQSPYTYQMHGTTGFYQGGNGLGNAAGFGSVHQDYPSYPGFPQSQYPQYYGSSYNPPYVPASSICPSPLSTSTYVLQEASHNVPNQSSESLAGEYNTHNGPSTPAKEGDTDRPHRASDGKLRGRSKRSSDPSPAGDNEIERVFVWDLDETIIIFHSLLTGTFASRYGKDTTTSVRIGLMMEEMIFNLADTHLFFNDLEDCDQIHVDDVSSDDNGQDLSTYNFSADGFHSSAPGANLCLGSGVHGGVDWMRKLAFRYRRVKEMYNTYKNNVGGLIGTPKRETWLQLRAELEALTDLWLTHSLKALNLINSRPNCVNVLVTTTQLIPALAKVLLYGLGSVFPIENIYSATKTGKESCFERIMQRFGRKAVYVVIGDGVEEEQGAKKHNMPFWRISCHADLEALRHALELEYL
# Target sequence (Q15475 whole entry, looked up): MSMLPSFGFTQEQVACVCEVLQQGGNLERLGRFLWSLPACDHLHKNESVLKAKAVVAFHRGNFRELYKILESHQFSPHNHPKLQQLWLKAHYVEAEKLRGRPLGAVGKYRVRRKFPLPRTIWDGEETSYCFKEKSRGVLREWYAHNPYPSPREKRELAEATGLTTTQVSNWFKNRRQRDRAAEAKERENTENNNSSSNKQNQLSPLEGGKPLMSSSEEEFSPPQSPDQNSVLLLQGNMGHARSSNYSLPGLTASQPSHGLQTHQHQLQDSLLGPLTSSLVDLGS
#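 AlphaScreen luminescence read after one hour at 37 °C in darkness. Pin-transferred compounds met GST-Six1 and His-Eya2 protein (5X stock 250 nM/500 nM) plus glutathione donor and Ni-chelate acceptor beads (5X, 50 ug/mL).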
# CtBP-E1A blk: inhibitors of CtBP/E1A interaction. actives 0.49% (n = 340,000). AID 651724. activity change, % (concentration not given with the values). AlphaScreen GST-E1A/His-CtBP binding, 1536-well; hits give low values; in the data active = activity change below about -65%; inconclusive = mostly about -30% to -63%
#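 Homogeneous bead-based format: GST-tagged E1A captured on glutathione donor beads, His-tagged CtBP on nickel acceptor beads; compounds precede bead addition by 2 h at 37 °C.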
# DT40 TDP1 CPT: growth inhibition of DT40 Tdp1-/-;hTDP1 cells with camptothecin (screen for TDP1 inhibitors); actives 12% (n = 420,000); chicken DT40 Tdp1-/-;hTDP1 cells + 20 nM CPT, ATP luminescence, 48 h; Potency, µM (series often up to 46.2 µM), for inactives: at the top dose activity change, negative = growth inhibition, most hits filed as inhibitors; AID 686979; note: potency is the fitted concentration of half-maximal effect; nearly all actives have a fitted effect of over 55% in size
#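 Chicken DT40 Tdp1-/- cells stably complemented with human TDP1 were seeded at 400 cells/well in medium containing 20 nM camptothecin, exposed to pin-transferred compounds, and grown at 37 °C for at least 48 hr. Viability was read as ATP luminescence.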
# IL-1B inflam inh: inhibitors of inflammasome signaling (IL-1 beta secretion) | AID 743279 | activity change, % at 57.5 µM | THP-1 LPS/ATP IL-1B secretion, AlphaLISA, 16 h; hits give low values | actives 4.7% (n = 360,000); in the data active = activity change below about -50%; inconclusive = mostly about -30% to -49%
#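 Secreted IL-1B measured by AlphaLISA bead assay after 16 h compound exposure of THP-1 cells; compounds (final up to 57.5 uM) added 1 h before LPS (250 ng/mL) and ATP (1.25 mM) stimulation; lower signal means less secretion.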
# Numbers without * were called inactive; u = inconclusive; x = not tested or not shown; [ ] = another dose, or the depositor's remark. Unless noted, calls come from the whole dose curve; as a rule, active = well fitted curve in the direction sought with a large enough effect; inconclusive = small, poorly fitted or top-dose-only effect, or another doubt; inactive = no such curve, though single readings can be large; an effect the other way counts as inactive or inconclusive. % is set by controls: 0 for no effect and ±100 for the full control effect.
SMILES,DT40 TDP1 no CPT,TDP1 inh,Six1-Eya2 blk,CtBP-E1A blk,DT40 TDP1 CPT,IL-1B inflam inh
Fc1ccc(-n2cc(CNCCc3ccccn3)c(-c3ccccc3Cl)n2)cc1,7.3µM*,7%,-10,-1,9.2µM*,-74*
CCc1ccc2c(c1)NC(=O)C2(C)Cc1ccc(F)cc1 (stereo not drawn),u,x,-12,-1,u,25
O=S(=O)(c1ccccc1)N1CCN=C1SCc1ccccc1Cl,u,0%,5,x,u,20
Cc1cc(C(=O)NCc2ccccc2Cl)c2c(C)nn(-c3cccc(F)c3)c2n1,21µM*,4%,x,x,u,x
CN(C)c1ccc(/C=N\NC(=O)c2ccc(Cn3cc(Cl)cn3)cc2)cc1,16µM*,3%,-2,3,u,6
Cc1[nH]c2ccccc2c1/C=C/C(=O)c1ccncc1,-21%,x,17,0,-9%,-12
COc1cc(OC)cc(-c2noc(-c3csc([C@@H]4C[C@H](O)[C@@H](CO)O4)n3)n2)c1,15µM*,x,-5,0,u,u
COc1cc2c(ccc3cc(OC)c(OC)c(O)c32)cc1O,9.2µM*,x,u,0,7.3µM*,-6
CC(C)c1ccc(NC(=O)C(=O)C2C(=O)Nc3ccccc32)cc1 (stereo not drawn),15µM*,9%,21,x,21µM*,21
CC(=O)N(Cc1cc2cc(C)ccc2[nH]c1=O)c1cccc(C)c1C,-16%,x,7,-6,-28%,u
CCOC(=O)c1c(-c2ccc(Cl)cc2)c(C#N)c(=O)n(N)c1N,0.52µM*,3%,10,6,u,31
CCOC(=O)N1CCC(NC(=O)C2=CCN(S(=O)(=O)c3ccc(F)cc3)CC2)CC1,u,x,9,4,6%,10
CCOC(=O)c1c(C)oc2ncnc(Nc3ccc(F)cc3Cl)c12,-17%,5%,x,x,3%,x
O=C1c2[nH]nc(-c3ccccc3O)c2C(c2ccccc2)N1Cc1ccco1 (stereo not drawn),21µM*,4%,-10,-19,23µM*,-26
COC(=O)c1c(C)sc(-c2c(-c3cccc(Cl)c3)[nH]c3c2c(=O)[nH]c(=O)n3C)c1O,u,3%,x,x,u,x
c1ccc(-c2ccc(OCCCNC3CCCC3)cc2)cc1,u,-5%,7,-3,15µM*,x
CCOC(=O)c1csc(N/N=C2\CCc3ccccc32)n1,u,x,-15,-29,u,-93*
Cn1cc(/C=C/C(=O)c2ccccc2)c2ccccc21,u,9%,-2,1,-23%,-4
COc1ccc(NC(=O)c2cc(-c3cc(F)ccc3OC)n[nH]2)c(OC)c1,u,x,-3,-15,26µM*,x
CC(C)N(Cc1nc2ccccc2c(=O)[nH]1)C(=O)c1ccc(NC(=O)CSc2nnnn2C)cc1,4%,1%,-1,0,-11%,2
O=C(NC1CCCCC1)/C(=C/c1ccc(Cl)cc1)NC(=O)c1ccccc1,u,4%[2.28 µM],x,x,u,x
NC(=O)c1nsc(C(=O)N(c2cccc(F)c2)C(C(=O)NCC2CCCO2)c2c[nH]c3ccccc23)c1N (stereo not drawn),-11%,9%,3,-4,4%,-68*
Cc1cc(NC(=O)/C(C#N)=C/c2ccc(-c3ccc(SC(F)F)cc3)o2)n(-c2ccccc2)n1,18µM*,3%,1,x,u,-6
CCCCCCCC1=Cc2ccccc2C(CC(=O)c2ccccc2)N1C(=O)OC (stereo not drawn),x,6%[21 µM],x,x,x,x
Cc1noc(C)c1CCC(=O)Nc1c(C(C)C)cccc1C(C)C,-20%,1%,9,-2,-13%,0
SMILES,DT40 TDP1 no CPT,TDP1 inh,Six1-Eya2 blk,CtBP-E1A blk,DT40 TDP1 CPT,IL-1B inflam inh
COc1ccc(-c2cc(-c3ccccc3)nc(SCC(=O)Nc3nccs3)c2C#N)cc1,8.2µM*,3%,4,-1,u,68
CC(=O)Nc1ccc(S(=O)(=O)NCCSCc2cccc(Cl)c2)cc1,u,-1%,-12,4,u,-16
CCn1c(SCc2ccccc2F)nc(=O)c2c(C(=O)OC)cc(C3CC3)nc21,u,8%,x,x,16µM*,x
CCCNC(=O)c1c2c(nc3ccccc13)C(=O)N(C1CCCCC1)C2,-21%,2%,x,x,-3%,x
Cc1ccc(CN2CCN(/N=C\C(Br)=C\c3ccccc3)CC2)cc1,8.2µM*,6%,-12,-18,2.6µM*,-78*
CC1CCCCN1C(=O)c1cccc(NC(=O)c2ccccc2)c1 (stereo not drawn),-23%,-8%,-9,0,-2%,8
N#C/C(=C\c1cccnc1)c1ccccc1[N+](=O)[O-],u,0%,6,-5,-3%,-92*
COc1cc(-c2noc(-c3cc(C(C)C)[nH]n3)n2)cc(OC)c1OC,21µM*,8%,x,x,u,x
Cc1ccc(Cn2cc(CN3CC(N4CCN(Cc5ccccc5F)CC4)CS3(=O)=O)nn2)cc1 (stereo not drawn),16µM*,x,4,0,u,-2
CN(C)C(=S)N=Nc1[nH]c2ccccc2c1O,0.52µM*,5%,-15,x,0.58µM*,48
O=C(Nc1ccccc1N1CCCCC1)c1ccc(OC(F)F)cc1,-10%,x,1,10,0%,0
CCN(Cc1ccccc1)S(=O)(=O)c1ccc(F)cc1,-12%,x,20,7,-9%,-3
O=C(NCCN1CCCC1)c1ccc2c(c1)N(Cc1ccc(F)cc1)C(=O)c1ccccc1S2=O (stereo not drawn),u,5%,0,-7,u,-24
COc1ccc(N2CCN(S(=O)(=O)c3ccc4c(c3)CC(C)N4C(=O)C3CC3)CC2)cc1 (stereo not drawn),-1%,1%,3,-1,-3%,34
Cc1ccc(S(=O)(=O)CCC(=O)NCCN2C(=O)S/C(=C\c3ccccc3)C2=O)cc1,u,3%,1,0,u,u
CC1(C)CC2CC(C)(CN2C(=O)COC(=O)c2cc(Cl)cc(Cl)c2N)C1 (stereo not drawn),u,0%,8,4,u,4
N#Cc1c(-c2ccc(Cl)cc2)cc(-c2ccccc2)nc1SCC(=O)O,u,x,-2,x,18µM*,22
O=C(Nc1ccc(Br)cc1F)c1cc(S(=O)(=O)NC2CCCC2)ccc1F,16µM*,3%,x,x,21µM*,x
CN(C)c1ccc(/C=C/c2ccnc3ccc(-c4ccccc4)cc23)cc1,14µM*,x,x,x,u,x
c1ccc(CCNc2c3c(nc4ncnn24)CCC3)cc1,u,0%,-2,-6,u,-10
COCCN(C(=O)COC(=O)c1ccc2[nH]c(C)c(C)c2c1)c1c(N)n(Cc2ccccc2)c(=O)[nH]c1=O,0%,4%,-17,-9,-22%,-27

# From PubChem BioAssay
